{"source": "the supplement of paper PMC9844399", "note": "Where a name gives a salt, the structure may show the parent alone.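 Note: Hoechst-stained nuclei counted by automated confocal imaging of four fields per well in 384-well plates, with the robust Z-score based on the per-plate DMSO median and robust SD.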"}
{"system": "HeLa", "assay": "nuclear count per well, robust Z-score vs DMSO; higher = more cells (less toxicity)", "settings": "10 µM; 6 h"}
{"smiles": "Nc1nc(=O)n([C@@H]2CS[C@H](CO)O2)cc1F", "note": "[Emtricitabine]", "nuclear count per well": 0.584}
{"smiles": "COC(=O)C1=C(C)NC(C)=C(C(=O)OC(C)C)C1c1cccc2nonc12", "note": "(centres undefined) [Isradipine]", "nuclear count per well": -1.15}
{"smiles": "CN(C)CCc1c[nH]c2ccc(Cn3cncn3)cc12", "note": "[Rizatriptan Benzoate]", "nuclear count per well": 1.79}
{"smiles": "CN1C(=O)OC(C)(C)C1=O", "note": "[Trimethadione]", "nuclear count per well": -1.17}
{"smiles": "COc1cc2c(cc1OC)-c1c/c(=N\\c3c(C)cc(C)cc3C)n(C)c(=O)n1CC2", "note": "[Trequinsin]", "nuclear count per well": 0.483}
{"smiles": "CC(C)(C(=O)NCC(F)(F)C(F)(F)F)C(=O)N[C@@H]1C(=O)Nc2ccccc2-c2ccccc21", "nuclear count per well": 0.372}
{"smiles": "Nc1nc(O)c2ncn(CCC(CO)CO)c2n1", "note": "[Penciclovir]", "nuclear count per well": -0.155}
{"smiles": "CC1(C)S[C@@H]2[C@H](NC(=O)Cc3ccccc3)C(=O)N2[C@H]1C(=O)O", "note": "[Penicillin G Potassium (Benzylpenicillin)]", "nuclear count per well": 1.08}
{"smiles": "CCCCC/C=C\\C\\C=C/C=C/C=C/[C@@H](SC[C@H](NC(=O)CC[C@H](N)C(=O)O)C(=O)NCC(=O)O)[C@@H](O)CCCC(=O)O", "note": "[Leukotriene C4]", "nuclear count per well": 0.638}
{"smiles": "O=C1Nc2ccccc2/C1=C1/Nc2ccccc2C1=O", "note": "[Indirubin]", "nuclear count per well": -0.156}
{"smiles": "CCN(CC)CCCC(C)Nc1c2ccc(Cl)cc2nc2ccc(OC)cc12", "note": "(centres undefined)", "nuclear count per well": -2.72}
{"smiles": "COc1cc2ncnc(Nc3cccc(Cl)c3)c2cc1OC", "nuclear count per well": 0.518}
{"smiles": "CC(C)NCC(O)COc1ccc(CCOCC2CC2)cc1", "note": "(centres undefined)", "nuclear count per well": 0.273}
{"smiles": "CC(/C=C/C(=O)NO)=C\\[C@@H](C)C(=O)c1ccc(N(C)C)cc1", "note": "[Trichostatin-A]", "nuclear count per well": -2.22}
{"smiles": "C#C[C@]1(O)CC[C@H]2[C@@H]3CCC4=CCCC[C@@H]4[C@H]3C(=C)C[C@@]21CC", "note": "[Desogestrel]", "nuclear count per well": 0.13}
{"smiles": "CO/N=C(\\C(=O)N[C@@H]1C(=O)N2C(C(=O)O)=C(COC(N)=O)CS[C@H]12)c1ccco1", "nuclear count per well": 0.832}
{"smiles": "O=C1O[C@H]([C@@H](O)CO)C(O)=C1O", "note": "[Ascorbic acid]", "nuclear count per well": -0.378}
{"smiles": "O=C(O)CC[C@H]1CC[C@@](c2cc(F)ccc2F)(S(=O)(=O)c2ccc(Cl)cc2)CC1", "nuclear count per well": -0.879}
{"smiles": "COc1cc2ncnc(Nc3cccc(Cl)c3)c2cc1OC", "note": "[Tyrphostin AG 1478]", "nuclear count per well": -0.224}
{"smiles": "CC(C)Nc1cccnc1N1CCN(C(=O)c2cc3cc(NS(C)(=O)=O)ccc3[nH]2)CC1", "note": "[Delavirdine Mesylate]", "nuclear count per well": -0.582}
{"smiles": "CC[N+](C)(CC)CCC[n+]1c(-c2ccccc2)c2cc(N)ccc2c2ccc(N)cc21", "note": "[Propidium iodide]", "nuclear count per well": 1.8}
{"smiles": "CCCC(=O)Nc1ncnc2c1ncn2[C@@H]1O[C@@H]2COP(=O)(O)O[C@H]2[C@H]1OC(=O)CCC", "note": "[Dibutyrylcyclic AMP]", "nuclear count per well": -0.946}
{"smiles": "CCCCC1C(=O)N(c2ccccc2)N(c2ccccc2)C1=O", "note": "[Phenylbutazone]", "nuclear count per well": 0.422}
{"smiles": "CNCC[C@H](Oc1cccc2ccccc12)c1cccs1", "nuclear count per well": -0.411}
{"smiles": "CC(=O)O[C@H]1C(=O)[C@@]2(C)[C@H]([C@H](OC(=O)c3ccccc3)[C@]3(O)C[C@H](OC(=O)[C@H](O)[C@@H](NC(=O)c4ccccc4)c4ccccc4)C(C)=C1C3(C)C)[C@]1(OC(C)=O)CO[C@@H]1C[C@@H]2O", "note": "[Taxol = Paclitaxel]", "nuclear count per well": -2.61}
{"smiles": "CO[C@H]1C[C@@H]2CC[C@@H](C)[C@@](O)(O2)C(=O)C(=O)N2CCCC[C@H]2C(=O)O[C@H]([C@H](C)C[C@@H]2CC[C@@H](O)[C@H](OC)C2)CC(=O)[C@H](C)/C=C(\\C)[C@@H](O)[C@@H](OC)C(=O)[C@H](C)C[C@H](C)/C=C/C=C/C=C/1C", "note": "[Rapamycin]", "nuclear count per well": 1.56}
{"smiles": "O=C1CCCC(=O)C1C(=O)c1ccc(C(F)(F)F)cc1[N+](=O)[O-]", "note": "[Nitisinone]", "nuclear count per well": -0.815}
{"smiles": "CC/C=C\\C/C=C\\C/C=C\\C/C=C\\C/C=C\\C/C=C\\CCC(=O)O", "note": "[Docosahexaenoic acid(22:6 n-3)]", "nuclear count per well": -0.118}
{"smiles": "CCN1CCCC1CNC(=O)c1cc(S(N)(=O)=O)ccc1OC", "note": "(centres undefined) [Sulpiride]", "nuclear count per well": 0.691}
{"smiles": "CCCCOc1cc(CC2CNC(=O)N2)ccc1OC", "note": "(centres undefined)", "nuclear count per well": 0.226}
{"smiles": "Nc1ccn([C@@H]2O[C@H](CO)[C@@H](O)[C@@H]2O)c(=O)n1", "note": "[Cytarabine]", "nuclear count per well": -2.12}
{"smiles": "CC(C)NCC(O)COc1ccc(CC(N)=O)cc1", "note": "(centres undefined)", "nuclear count per well": 0.069}
{"smiles": "CCCCCCCCCCC1=C(C)C(=O)C(OC)=C(OC)C1=O", "note": "[Decylubiquinone]", "nuclear count per well": 0.27}
{"smiles": "Clc1ccc(C(Cn2ccnc2)OCc2csc3c(Cl)cccc23)c(Cl)c1", "note": "(centres undefined) [Sertaconazole]", "nuclear count per well": 0.262}
